Data from PubChem BioAssay AID1347418 (Sanford-Burnham Center for Chemical Genomics, 2020).
Out of some 1,300 compounds screened, about 750 (58%) were called active. The list shows a part of the results. Values without a mark were called inactive.

What follows are molecules tested against Sulfhydryl oxidase 1 (Homo sapiens) (UniProt O00391) (assay: QSOX1 enzyme inhibitors, primary screen, biochemical, ROS-Glo H2O2 luminescence, HTS (AID 1347418)). Details: recombinant QSOX1, ROS-Glo H2O2 luminescence, at 12.5 µM, stronger effect = higher value; active = any value above zero unless noted.
Chain of Sulfhydryl oxidase 1 (Homo sapiens) (O00391 whole entry, looked up): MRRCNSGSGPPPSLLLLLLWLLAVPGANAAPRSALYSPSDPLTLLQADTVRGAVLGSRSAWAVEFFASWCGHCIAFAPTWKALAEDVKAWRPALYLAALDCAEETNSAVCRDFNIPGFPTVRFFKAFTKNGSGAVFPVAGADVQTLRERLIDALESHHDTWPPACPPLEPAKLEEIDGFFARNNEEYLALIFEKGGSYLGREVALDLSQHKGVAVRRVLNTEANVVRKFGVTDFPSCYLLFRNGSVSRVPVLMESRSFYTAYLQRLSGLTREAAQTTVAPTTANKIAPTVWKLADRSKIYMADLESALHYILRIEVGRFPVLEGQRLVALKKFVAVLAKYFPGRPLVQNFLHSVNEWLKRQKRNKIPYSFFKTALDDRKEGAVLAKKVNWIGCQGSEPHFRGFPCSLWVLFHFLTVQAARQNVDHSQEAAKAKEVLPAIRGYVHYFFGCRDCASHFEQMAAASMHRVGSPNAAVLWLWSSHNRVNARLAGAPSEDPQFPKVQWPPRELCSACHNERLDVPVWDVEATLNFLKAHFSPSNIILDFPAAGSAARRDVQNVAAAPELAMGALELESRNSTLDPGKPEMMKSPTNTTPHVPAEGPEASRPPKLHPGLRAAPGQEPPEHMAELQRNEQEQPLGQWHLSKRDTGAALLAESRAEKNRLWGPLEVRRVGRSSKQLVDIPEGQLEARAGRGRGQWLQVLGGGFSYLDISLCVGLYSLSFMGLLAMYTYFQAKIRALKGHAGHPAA

| SMILES | inhibition |
| --- | --- |
| O=C1NCN(c2ccccc2)C12CCN(CC1COc3ccccc3O1)CC2 (stereo not given) | -3.1% |
| CC(C)(C)NCC(O)c1ccccc1Cl (stereo not given) | -0.6% |
| CCCC(C)(COC(N)=O)COC(=O)NC(C)C (stereo not given) | 1.5% [setting not given] (active) |
| CCCN(CCC)C1CCc2cccc(O)c2C1 (stereo not given) | -7.7% |
| COC[C@H]1OC(=O)c2coc3c2[C@@]1(C)C1=C(C3=O)C2CCC(=O)[C@@]2(C)C[C@H]1OC(C)=O (stereo not given in full) | 6% (active) |
| CC(N)Cc1c[nH]c2ccc(OCc3cccs3)cc12 (stereo not given) | 0.1% [setting not given] (active) |
| COC(=O)C1=CCCN(C)C1 | 0.8% [setting not given] (active) |
| CCCn1c(=O)c2[nH]c(C3CCCC3)nc2n(CCCOC(=O)c2ccc(S(=O)(=O)F)cc2)c1=O | -1.3% |
| CCCN(CCC)[C@@H]1CCc2ccc(O)cc2C1 | 6.3% (active) |
| CCCCCCC(C)(C)c1ccc([C@@H]2C[C@H](O)CC[C@H]2CCCO)c(O)c1 | 5.1% [setting not given] (active) |
| Clc1ccc(N2CC3CCC(C2)N3)nn1 | 1.8% (active) |
| C[C@@H](N)Cc1cnc[nH]1 | 11.8% (active) |
| CC[C@@]1(O)C(=O)OCc2c1cc1n(c2=O)Cc2cc3ccccc3nc2-1 | 6.2% [setting not given] (active) |
| CC[C@@H](CO)NC(=O)[C@@H]1C=C2c3cccc4[nH]cc(c34)C[C@H]2N(C)C1 | 6.3% [setting not given] (active) |
| CN(N=O)c1ccc(O)c(O)c1 | 5.2% (active) |
| Oc1ccc2c3c1O[C@H]1c4[nH]c5c(c4C[C@@]4(O)[C@@H](C2)N(CC2CC2)CC[C@]314)C[C@@]1(O)[C@H]2Cc3ccc(O)c4c3[C@@]1(CCN2CC1CC1)[C@H]5O4 | 0.3% (active) |
| C#CCOC(=O)C1=CCCN(C)C1 | -6.3% |
| c1ccc2c(N3CCNCC3)cccc2c1 | 2.2% (active) |
| N#CC(=Cc1ccc(O)c(O)c1)C(N)=S | 26.9% (active) |
| NCC1(CC(=O)O)CCCCC1 | -2.9% [setting not given] |

| SMILES | inhibition |
| --- | --- |
| CC(O)(CS(=O)(=O)c1ccc(F)cc1)C(=O)Nc1ccc(C#N)c(C(F)(F)F)c1 (stereo not given) | -1.2% [setting not given] |
| NCC(CP(=O)(O)O)c1ccc(Cl)cc1 (stereo not given) | 0.1% (active) |
| NC(=O)CN1CCCC1=O | 2.9% [setting not given] (active) |
| CCCN1CCC[C@@H]2Cc3[nH]ncc3C[C@H]21 | -2.4% |
| CNc1ccc2oc(C[C@H]3O[C@@]4(CC[C@H]3C)O[C@H]([C@H](C)C(=O)c3ccc[nH]3)[C@H](C)C[C@H]4C)nc2c1C(=O)O | 14.2% [setting not given] (active) |
| Cc1[nH]c2ccc(O)cc2c1CCN | 16.3% [setting not given] (active) |
| CC12NC(Cc3ccccc31)c1ccccc12 (stereo not given) | 1.2% [setting not given] (active) |
| COc1ccccc1N1CCNCC1 | -0.9% [setting not given] |
| NC(=O)CI | -1.4% |
| N[C@@]1(C(=O)O)CC[C@@H](C(=O)O)C1 | -1.7% |
| CC(N)[C@H](O)c1ccc(O)c(O)c1 (stereo not given in full) | 10.4% [setting not given] (active) |
| CC(=O)NCCc1c[nH]c2ccccc12 | 12.2% [setting not given] (active) |
| C[C@H]1C2Cc3ccc(O)cc3C1(C)CCN2CC1CC1 (stereo not given in full) | 4.5% [setting not given] (active) |
| CCCN(CCC)[C@H]1CCc2c(F)ccc(O)c2C1 | -4.8% |
| N=C(N)c1ccc(CS(=O)(=O)F)cc1 | -0.1% |
| CCCN1CCc2cccc3c2[C@H]1Cc1ccc(O)c(O)c1-3 | 25.2% (active) |
| CCNC(=O)[C@H]1O[C@@H](n2cnc3c(N)ncnc32)C(O)[C@H]1O (stereo not given in full) | 3.3% (active) |
| CCCn1c(C)c(C(=O)c2ccc3ccccc3c2)c2ccccc21 | 3.4% [setting not given] (active) |
| CC[C@@H](C(N)=O)N1CCCC1=O | -2.6% [setting not given] |
| O=c1[nH]c2ccccc2n1CCCN1CCC(n2c(=O)[nH]c3cc(Cl)ccc32)CC1 | -1.8% [setting not given] |

| SMILES | inhibition |
| --- | --- |
| CCCN1CC[C@@H]2c3cc(O)ccc3CC[C@@H]21 | -5.9% |
| Cc1ncsc1CCCl | 4.8% (active) |
| Cc1c(C(=O)c2cccc3ccccc23)c2cccc3c2n1[C@H](CN1CCOCC1)CO3 | 7.5% [setting not given] (active) |
| CC(N)Cc1c[nH]c2ccc(O)cc12 (stereo not given) | 20.8% [setting not given] (active) |
| O=C1CCCN1CC#CCN1CCCC1 | -8.1% [setting not given] |
| NC(=O)COc1c(F)cc(SCCNS(=O)(=O)c2ccccc2)cc1F | 4% (active) |
| CC(NC(C)(C)C)C(=O)c1cccc(Cl)c1 (stereo not given) | 0.7% [setting not given] (active) |
| C[C@]12CCC3C(CC[C@H]4C[C@H](O)CC[C@]34C)C1CC[C@@H]2C(=O)CO (stereo not given in full) | -1.5% |
| COC(=O)[C@@H](N)CCCN=C(N)N[N+](=O)[O-] | 2.4% (active) |
| COc1cc(C(O)CN)ccc1O (stereo not given) | 4.4% (active) |
| NC(=O)CN1CC(O)CC1=O (stereo not given) | 1.1% [setting not given] (active) |
| NCC(O)c1ccc(O)cc1 (stereo not given) | 6.8% [setting not given] (active) |
| NC(N)=NOCCC(N)C(=O)O (stereo not given) | -1% |
| O=C(O)CCCc1ccc(N(CCCl)CCCl)cc1 | 4.4% [setting not given] (active) |
| NC(Cc1ccc(N(CCCl)CCCl)cc1)C(=O)O (stereo not given) | 32.1% (active) |
| O=[N+]([O-])c1ccc2nc(N3CCNCC3)ccc2c1 | 0.9% (active) |
| Cc1cccc(C)c1NC1=NCCCS1 | 0.2% [setting not given] (active) |
| CN1CCc2cc(O)cc3c2[C@H]1Cc1ccc(O)c(O)c1-3 | 25.4% (active) |
| C[C@@H]1O[C@@H](O[C@H]2C[C@@H](O)[C@]3(CO)[C@@H]4C(CC[C@]3(O)C2)[C@@]2(O)CC[C@H](C3COC(=O)C3)[C@@]2(C)C[C@H]4O)[C@H](O)[C@H](O)[C@H]1O (stereo not given in full) | -6.9% |
| COc1ccc(CNC(=O)/C=C/c2ccc3[nH]cc(CCN(C)C)c3c2)cc1 | 1.8% [setting not given] (active) |
